Experimental data: PubChem BioAssay
Activity calls are given as the source filed them.

Columns and labels:
[1] = tested on: PRMT1 (protein arginine N-methyltransferase 1); test: PRMT1 binders on small-molecule microarrays, primary screen, biochemical, small-molecule microarray, 635 nm fluorescence (AID 1088); conditions: small-molecule microarray binding, higher = more signal;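 also: binding of Prmt1 protein to compounds spotted on small-molecule microarray slides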
[2] = yeast growth modulation, basal conditions, primary screen, YJM789 clinical isolate, OD600, 24 h (AID 1089);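 also: growth of clinical yeast isolate S. cerevisiae YJM 789 seeded 1000 cells per well; test concentration not given here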; conditions: S. cerevisiae YJM789 growth, higher = more signal, called active from +8 up or from −8 down
[3] = fission yeast growth modulation, primary screen, strain 972, OD600, 24 h, no modulator (AID 1090);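 also: basal condition with compound alone and no growth modifier present; test concentration not given here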; conditions: S. pombe 972 growth, higher = more signal, called active from +8 up or from −8 down
[4] = S. cerevisiae growth modulation with rapamycin, primary screen, strain BY4716, OD600, 96 h (AID 1091); conditions: higher = more signal, called active from +8 up or from −8 down; also: test concentration not given here
[5] = target: Torsin-1A-interacting protein 2 (Homo sapiens) (UniProt Q8NFQ8); test: LULL1 binders on small-molecule microarray, primary screen, cell lysate, human LULL1 lysate, 635/667 nm fluorescence (AID 1092); conditions: hLULL1 lysate binding, 635 nm fluorescence, higher = more signal;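 also: probe is lysate of COS7 cells overexpressing human LULL1; score merges per-feature 667 nm fluorescence with signal-to-noise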
Torsin-1A-interacting protein 2 (Homo sapiens), sequence (Q8NFQ8 whole entry, looked up): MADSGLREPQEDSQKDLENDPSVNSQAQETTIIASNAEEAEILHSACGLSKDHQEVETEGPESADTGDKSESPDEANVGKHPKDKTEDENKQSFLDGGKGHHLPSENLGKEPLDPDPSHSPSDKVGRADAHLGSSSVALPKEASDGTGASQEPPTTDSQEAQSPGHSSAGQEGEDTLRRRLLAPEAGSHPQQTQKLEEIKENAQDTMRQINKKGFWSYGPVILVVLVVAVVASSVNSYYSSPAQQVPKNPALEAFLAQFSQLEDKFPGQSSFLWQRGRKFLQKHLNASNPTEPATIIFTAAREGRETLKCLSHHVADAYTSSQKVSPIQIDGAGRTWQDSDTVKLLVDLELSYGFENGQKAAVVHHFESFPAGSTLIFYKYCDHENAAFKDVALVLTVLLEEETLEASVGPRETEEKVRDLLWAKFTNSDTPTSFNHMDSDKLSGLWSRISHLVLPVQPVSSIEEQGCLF

[6] = E. coli growth modulation, two-sided OD650, primary screen, E. coli filamentation project, strain DRC41, 24 h (AID 1093); conditions: OD650, 24 h, higher = more signal, called active from +8 up or from −8 down;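 also: MC1000 strain lacking acrAB efflux and sulA so SOS filamentation is blocked; test concentration not given here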
[7] = small-molecule microarray binders of probe aLefty2, primary screen, biochemical, biotinylated probe, 635/667 nm fluorescence (AID 1094); conditions: higher = more signal;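 also: score merges spot fluorescence near 667 nm with spot signal-to-noise ratio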
[8] = tested on: Noggin (protein binding on small-molecule microarray); test: Noggin binders on small-molecule microarray, primary screen, biochemical, 635/667 nm fluorescence (AID 1095); conditions: 635 nm fluorescence, higher = more signal;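 also: score merges 667 nm feature fluorescence with signal to noise over triplicate slides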
[9] = target: Neurogenic locus notch homolog protein 3 (Homo sapiens) (UniProt Q9UM47); test: NOTCH3 binders on small-molecule microarray, primary screen, biochemical, 635/667 nm fluorescence (AID 1096); conditions: NOTCH3 binding, 635 nm fluorescence, higher = more signal
Neurogenic locus notch homolog protein 3 (Homo sapiens), sequence (Q9UM47 whole entry, looked up): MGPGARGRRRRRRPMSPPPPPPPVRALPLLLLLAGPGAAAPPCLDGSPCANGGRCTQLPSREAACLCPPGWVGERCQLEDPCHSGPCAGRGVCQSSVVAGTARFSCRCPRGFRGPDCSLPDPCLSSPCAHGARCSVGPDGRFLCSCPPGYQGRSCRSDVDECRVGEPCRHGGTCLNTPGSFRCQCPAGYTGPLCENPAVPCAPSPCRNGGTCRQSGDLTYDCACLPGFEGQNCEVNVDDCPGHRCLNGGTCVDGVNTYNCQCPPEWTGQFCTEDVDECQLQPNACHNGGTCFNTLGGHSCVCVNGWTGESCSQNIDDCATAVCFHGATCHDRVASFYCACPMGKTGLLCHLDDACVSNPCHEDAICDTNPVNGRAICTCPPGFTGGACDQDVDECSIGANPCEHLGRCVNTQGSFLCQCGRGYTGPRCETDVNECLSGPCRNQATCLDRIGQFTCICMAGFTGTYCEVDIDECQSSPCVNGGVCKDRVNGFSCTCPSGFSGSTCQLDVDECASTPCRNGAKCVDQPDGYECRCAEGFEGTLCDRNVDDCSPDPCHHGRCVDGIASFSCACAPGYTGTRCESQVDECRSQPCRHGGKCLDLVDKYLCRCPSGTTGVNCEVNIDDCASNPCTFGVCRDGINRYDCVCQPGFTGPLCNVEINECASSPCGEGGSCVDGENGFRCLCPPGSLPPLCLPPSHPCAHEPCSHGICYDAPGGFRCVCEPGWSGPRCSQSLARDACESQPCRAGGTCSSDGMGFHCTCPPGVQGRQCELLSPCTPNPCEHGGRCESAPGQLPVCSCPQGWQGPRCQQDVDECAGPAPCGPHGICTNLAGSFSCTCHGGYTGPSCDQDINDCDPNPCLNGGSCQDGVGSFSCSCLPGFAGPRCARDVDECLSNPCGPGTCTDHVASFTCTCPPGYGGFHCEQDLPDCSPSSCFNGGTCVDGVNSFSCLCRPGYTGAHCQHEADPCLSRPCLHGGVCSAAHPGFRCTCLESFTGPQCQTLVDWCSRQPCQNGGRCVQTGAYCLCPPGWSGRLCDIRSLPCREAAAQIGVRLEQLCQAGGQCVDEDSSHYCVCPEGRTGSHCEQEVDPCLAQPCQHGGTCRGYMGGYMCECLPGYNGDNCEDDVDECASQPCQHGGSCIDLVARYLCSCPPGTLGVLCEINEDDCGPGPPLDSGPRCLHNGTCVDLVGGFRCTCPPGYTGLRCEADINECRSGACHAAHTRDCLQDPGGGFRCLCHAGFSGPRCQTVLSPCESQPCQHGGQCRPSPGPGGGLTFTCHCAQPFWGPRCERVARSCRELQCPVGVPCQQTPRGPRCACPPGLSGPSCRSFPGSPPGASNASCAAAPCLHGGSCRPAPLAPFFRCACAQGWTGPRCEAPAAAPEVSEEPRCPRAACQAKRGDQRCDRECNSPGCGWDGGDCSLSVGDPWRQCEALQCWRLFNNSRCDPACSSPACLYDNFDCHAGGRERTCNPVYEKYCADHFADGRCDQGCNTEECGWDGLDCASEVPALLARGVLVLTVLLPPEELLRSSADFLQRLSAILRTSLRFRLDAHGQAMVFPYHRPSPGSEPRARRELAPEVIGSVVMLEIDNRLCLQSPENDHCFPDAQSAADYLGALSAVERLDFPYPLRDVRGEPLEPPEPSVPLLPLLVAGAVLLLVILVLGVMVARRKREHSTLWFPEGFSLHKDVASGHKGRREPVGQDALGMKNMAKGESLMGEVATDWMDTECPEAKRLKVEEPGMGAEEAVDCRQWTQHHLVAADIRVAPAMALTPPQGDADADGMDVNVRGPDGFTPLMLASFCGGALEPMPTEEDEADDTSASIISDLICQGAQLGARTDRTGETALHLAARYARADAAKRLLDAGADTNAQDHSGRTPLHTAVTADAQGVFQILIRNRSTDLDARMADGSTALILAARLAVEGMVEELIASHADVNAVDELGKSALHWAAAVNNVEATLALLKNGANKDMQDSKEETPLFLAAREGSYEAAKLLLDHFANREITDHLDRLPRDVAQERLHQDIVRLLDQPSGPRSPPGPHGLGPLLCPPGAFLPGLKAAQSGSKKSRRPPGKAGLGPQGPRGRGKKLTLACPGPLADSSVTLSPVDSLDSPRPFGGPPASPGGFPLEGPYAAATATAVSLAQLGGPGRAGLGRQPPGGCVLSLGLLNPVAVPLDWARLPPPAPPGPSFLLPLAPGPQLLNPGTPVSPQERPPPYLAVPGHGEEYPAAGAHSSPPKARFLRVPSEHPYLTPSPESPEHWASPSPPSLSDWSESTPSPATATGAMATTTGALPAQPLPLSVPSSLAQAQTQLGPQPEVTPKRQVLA

[10] = small-molecule microarray binders of probe aEGFR, primary screen, biochemical, biotinylated probe, 635/667 nm fluorescence (AID 1097); conditions: higher = more signal;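 also: probe is a biotinylated anti-EGFR antibody binding compounds printed on slides; score combines fluorescence near 667 nm and signal to noise of each spot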
[11] = tested on: Plasmodium falciparum Sir2 (PF13_0152, Sir2A); test: pfSir2 binders on small-molecule microarrays, primary screen, biochemical, small-molecule microarray, 635 nm fluorescence (AID 1098); conditions: small-molecule microarray binding, fluorescence 635 nm; higher = more signal;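 also: score merges spot fluorescence intensity with its signal-to-noise ratio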
[12] = small-molecule microarray binders of probe aDKK1, primary screen, biochemical, biotinylated probe, 635/667 nm fluorescence (AID 1099); conditions: higher = more signal;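 also: score merges 667nm spot fluorescence with signal to noise across triplicate slides; reference of the scale not given here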
[13] = small-molecule microarray binders of probe aCHRDL2, primary screen, biochemical, biotinylated probe, 635/667 nm fluorescence (AID 1100); conditions: higher = more signal
[14] = splicing luciferase reporter signal modulators, primary screen, spliceosome inhibition project, cell-based, HEK293, splice +/- reporter (AID 1101); conditions: luminescence, 24 h, higher = more signal, called active from +8 up or from −8 down;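 also: HEK293 cells carrying a splicing-competent luciferase reporter gene; test concentration not given here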
[15] = target: Fibroblast growth factor 10 (Homo sapiens) (UniProt O15520); test: FGF10 binders on small-molecule microarrays, primary screen, biochemical, small-molecule microarray, 635 nm fluorescence (AID 1102); conditions: FGF10 binding, fluorescence 635 nm, higher = more signal
Fibroblast growth factor 10 (Homo sapiens), sequence (O15520 whole entry, looked up): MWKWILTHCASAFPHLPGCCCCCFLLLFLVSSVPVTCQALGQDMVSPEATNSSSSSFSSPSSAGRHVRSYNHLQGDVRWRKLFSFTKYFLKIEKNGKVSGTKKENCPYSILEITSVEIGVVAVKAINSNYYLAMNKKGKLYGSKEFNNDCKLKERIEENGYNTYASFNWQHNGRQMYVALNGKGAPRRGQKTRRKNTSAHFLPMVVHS

[16] = tested on: glycogen synthase kinase-3 (GSK3A per assay name; protocol says GSK3B); test: GSK3 binders on small-molecule microarrays, primary screen, biochemical, small-molecule microarray, 635 nm fluorescence, GSK3A (AID 1103); conditions: small-molecule microarray binding, fluorescence 635 nm; higher = more signal; also: the record names both GSK3A and GSK3B
[17] = target: Epidermal growth factor receptor (Homo sapiens) (UniProt P00533); test: EGFR binders on small-molecule microarrays, primary screen, biochemical, small-molecule microarray, 635 nm fluorescence (AID 1104); conditions: EGFR binding, higher = more signal;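 also: score merges 667 nm emission intensity with spot signal to noise over triplicate slides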
Epidermal growth factor receptor (Homo sapiens), sequence (P00533 whole entry, looked up): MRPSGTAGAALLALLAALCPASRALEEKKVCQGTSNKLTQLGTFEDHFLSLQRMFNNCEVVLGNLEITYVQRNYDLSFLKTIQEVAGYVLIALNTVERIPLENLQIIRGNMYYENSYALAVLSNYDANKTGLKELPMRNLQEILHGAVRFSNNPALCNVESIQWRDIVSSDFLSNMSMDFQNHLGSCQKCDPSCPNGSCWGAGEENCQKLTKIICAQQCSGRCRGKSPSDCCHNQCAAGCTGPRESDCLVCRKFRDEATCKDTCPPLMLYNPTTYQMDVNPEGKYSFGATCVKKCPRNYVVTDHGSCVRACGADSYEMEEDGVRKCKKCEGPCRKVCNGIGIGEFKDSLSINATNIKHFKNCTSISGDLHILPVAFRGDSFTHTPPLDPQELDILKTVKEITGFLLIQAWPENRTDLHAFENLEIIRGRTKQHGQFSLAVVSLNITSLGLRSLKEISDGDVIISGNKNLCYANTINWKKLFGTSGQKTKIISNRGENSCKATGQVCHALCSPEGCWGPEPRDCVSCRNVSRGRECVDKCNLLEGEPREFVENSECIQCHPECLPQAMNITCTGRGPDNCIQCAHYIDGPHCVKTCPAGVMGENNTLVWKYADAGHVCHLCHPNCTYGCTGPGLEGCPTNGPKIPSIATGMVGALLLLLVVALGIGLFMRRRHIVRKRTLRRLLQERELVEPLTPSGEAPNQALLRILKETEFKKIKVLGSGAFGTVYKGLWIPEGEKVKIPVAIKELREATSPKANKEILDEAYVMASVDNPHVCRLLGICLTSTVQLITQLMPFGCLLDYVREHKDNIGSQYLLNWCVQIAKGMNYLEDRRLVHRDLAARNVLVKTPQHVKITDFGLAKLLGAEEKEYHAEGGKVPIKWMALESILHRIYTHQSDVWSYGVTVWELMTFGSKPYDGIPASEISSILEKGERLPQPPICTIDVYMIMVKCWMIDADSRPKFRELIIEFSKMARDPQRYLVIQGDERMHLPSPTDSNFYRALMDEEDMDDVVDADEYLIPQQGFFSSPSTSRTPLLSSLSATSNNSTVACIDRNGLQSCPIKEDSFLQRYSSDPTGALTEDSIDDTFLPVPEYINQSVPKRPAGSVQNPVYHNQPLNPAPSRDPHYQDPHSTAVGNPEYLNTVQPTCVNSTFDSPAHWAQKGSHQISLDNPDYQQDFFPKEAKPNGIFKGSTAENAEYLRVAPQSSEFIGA

[18] = target: Follistatin-related protein 3 (Homo sapiens) (UniProt O95633); test: FSTL3 binders on small-molecule microarrays, primary screen, biochemical, small-molecule microarray, 635 nm fluorescence (AID 1105); conditions: FSTL3 binding, higher = more signal;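 also: score merges emission near 667 nm and signal to noise per printed spot across three slides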
Follistatin-related protein 3 (Homo sapiens), sequence (O95633 whole entry, looked up): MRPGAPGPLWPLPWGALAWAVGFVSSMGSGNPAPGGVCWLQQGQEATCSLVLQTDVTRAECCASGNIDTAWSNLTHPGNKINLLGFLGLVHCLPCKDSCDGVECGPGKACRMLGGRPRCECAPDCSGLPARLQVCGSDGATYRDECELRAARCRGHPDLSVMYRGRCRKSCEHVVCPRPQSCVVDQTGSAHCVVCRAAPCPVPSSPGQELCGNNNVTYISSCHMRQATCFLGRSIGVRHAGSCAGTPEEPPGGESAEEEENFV

[19] = target: Dickkopf-related protein 1 (Homo sapiens) (UniProt O94907); test: DKK1 binders on small-molecule microarrays, primary screen, biochemical, small-molecule microarray, 635 nm fluorescence scan (AID 1106); conditions: DKK1 binding, higher = more signal;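 also: score merges emission near 667 nm with signal to noise over three replicate slides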
Dickkopf-related protein 1 (Homo sapiens), sequence (O94907 whole entry, looked up): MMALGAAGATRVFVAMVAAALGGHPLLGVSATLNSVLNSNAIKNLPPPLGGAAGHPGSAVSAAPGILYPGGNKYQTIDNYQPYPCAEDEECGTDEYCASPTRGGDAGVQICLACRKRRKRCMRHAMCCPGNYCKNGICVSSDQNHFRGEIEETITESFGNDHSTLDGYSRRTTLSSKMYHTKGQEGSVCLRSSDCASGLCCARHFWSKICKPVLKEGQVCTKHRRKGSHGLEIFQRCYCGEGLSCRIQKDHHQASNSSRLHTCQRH

[20] = tested on: Inhibin beta A chain (activin A); test: INHBA (activin A) binders on microarrays, primary screen, biochemical, small-molecule microarray, 635 nm fluorescence scan (AID 1107); conditions: small-molecule microarray binding, higher = more signal;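 also: mouse activin A protein probed at 4.33 µg/mL on printed slides; score merges bound-protein fluorescence near 667 nm with spot signal-to-noise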

SMILES	composite z-score [1]	z-score [2]	z-score [3]	z-score [4]	composite z-score [5]	z-score [6]	composite z-score [7]	composite z-score [8]	composite z-score [9]	composite z-score [10]	composite z-score [11]	composite z-score [12]	composite z-score [13]	z-score [14]	composite z-score [15]	composite z-score [16]	composite z-score [17]	composite z-score [18]	composite z-score [19]	composite z-score [20]
O=c1cccc(CCc2ccccc2)o1	1.08	-0.951 (inactive)	-2.06 (inactive)	0.102 (inactive)	1.8	-0.97 (inactive)	-0.117	0.491	0.621	-0.171	0.931	-0.232	-0.44	0.722 (inactive)	0.228	0.599	-0.834	0.153	0.193	0.532
Cc1ccc(S[C@]2(C(=O)NCc3ccccc3)CC(=O)N(Cc3ccccc3)[C@@H]2c2ccc(CO)cc2)cc1	1.55	-0.349 (inactive)	-0.288 (inactive)	-0.0702 (inactive)	3.04	-0.927 (inactive)	-0.001	-0.9	-0.91	-0.272	0.979	0.114	0.694	0.643 (inactive)	-0.173	-0.789	-1.22	-1.01	-0.799	-0.317
NCCCCCNC(=O)[C@H]1C[C@H]2C(=O)NCC(=O)N2[C@H]1c1cccc(OCCO)c1	1.31	-0.155 (inactive)	-1.02 (inactive)	-0.189 (inactive)	2.34	0.946 (inactive)	-0.0766	1.33	0.6	0.0311	1.64	0.31	0.284	-0.284 (inactive)	1.25	1.29	0.388	0.764	0.912	-0.0463
CCOC(=O)[C@H]1C/C=C/C[C@H](C(=O)OCC)C(=O)O[C@H]2[C@@H](OC)O[C@H](CO)[C@@H](OC(=O)Nc3ccc4c(c3)OCO4)[C@@H]2OC1=O	0.921	1.12 (inactive)	0.079 (inactive)	6.03 (inactive)	2.35	1.59 (inactive)	-0.0238	-0.259	0.145	-0.071	0.353	0.0005	0.0193	-1.14 (inactive)	0.79	0.677	-0.407	0.294	-0.009	0.456
CCCCCN1CC=CC23O[C@@H]4C=CCOC(=O)[C@@H]4[C@H]2C(=O)N(CCCO)[C@@H]3C1=O (stereo not given in full)	1.55	0.811 (inactive)	-0.717 (inactive)	-1.05 (inactive)	3.5	3.09 (inactive)	-0.221	0.243	0.0152	-0.185	1.63	-0.263	0.359	-1.76 (inactive)	-0.519	0.462	-0.681	-0.264	-0.49	0.908
CC(=CC1CCCCC1)[C@@H](NC(=O)c1ccc(C(F)(F)F)cc1)c1ccc(-c2ccccc2)cc1	-0.211	0.537 (inactive)	-0.91 (inactive)	-0.938 (inactive)	-0.192	-1.33 (inactive)	0.0943	0.0323	-0.779	0.0353	-0.0411	0.41	0.848	-0.423 (inactive)	-0.394	-0.988	-0.365	0.138	-0.0349	1.03
CCC(CC)C(O)C1C=CC2C(=O)N(c3ccccc3)C(=O)C2N1Nc1ccc(C#N)cc1 (stereo not given)	1.55	-0.295 (inactive)	0.621 (inactive)	1.28 (inactive)	3.2	-0.279 (inactive)	0.615	-0.136	1.04	0.334	0.82	1.29	0.705	1.22 (inactive)	0.783	1.27	0.231	0.78	-0.197	0.794
CN(C)CCCNC(=O)[C@@]1(Cc2ccccc2I)c2ccccc2C(=O)N(Cc2ccccc2C(F)(F)F)[C@H]1c1ccc(CO)cc1	1.05	-0.0554 (inactive)	-19.8 (active)	-2.58 (inactive)	3.45	-0.971 (inactive)	-0.16	-1.16	-0.848	-0.295	0.278	0.234	0.86	-1.55 (inactive)	-0.75	0.391	-1.62	-1.34	-1.33	0.094
COC(=O)c1ccc(C(O)C2C=CC3C(=O)N(c4ccccc4)C(=O)C3N2Nc2ccc(C#N)cc2)o1 (stereo not given)	0.431	-0.0337 (inactive)	0.328 (inactive)	0.989 (inactive)	3.19	-1.07 (inactive)	-0.0478	0.284	0.927	-0.0446	0.969	0.51	0.669	1.28 (inactive)	0.989	0.137	0.219	0.311	-0.0752	0.961
COC(=O)[C@@]1(Cc2ccccc2)[C@H]2c3cc(C(=O)N(C)C)n(Cc4cc(C)n(C)n4)c3C[C@H]2CN1C(=O)c1ccccc1	0.0423	-0.571 (inactive)	-0.528 (inactive)	-0.649 (inactive)	3.96	-0.564 (inactive)	0.0382	-0.127	0.809	0.238	1.32	0.866	0.947	-1.26 (inactive)	0.0408	0.764	0.3	0.642	-0.72	1.11
C=CCOC(=O)[C@@H]1[C@H]2C(=O)O[C@H](c3ccccc3)[C@H](c3ccccc3)N2[C@H](c2ccc(OCCOC(=O)[C@@H]3C[C@@H]4C(=O)NCC(=O)N4[C@@H]3c3cccc(OCCO)c3)cc2)[C@@]12C(=O)Nc1ccc(I)cc12	1.53	0.895 (inactive)	1.01 (inactive)	2.19 (inactive)	2.53	-0.637 (inactive)	-0.0654	1.14	1.1	0.0618	1.05	0.0651	-0.162	-0.798 (inactive)	1.29	1.16	1.12	1.1	0.866	0.884
COCC(=C=CC[C@H](O)c1ccc(OCCO)cc1)C[C@H](O)c1cc(Cl)cc(Cl)c1O	1.55	-24.9 (active)	-20.5 (active)	-3.87 (inactive)	-1.22	0.813 (inactive)	-0.166	1.86	1.12	-0.0334	0.654	-0.268	-0.0229	-2.51 (inactive)	1.55	0.26	0.0404	1.11	-0.043	0.598
O=c1oc(-c2ccccc2)nc2cc(Br)ccc12	0.35	0.844 (inactive)	-1.43 (inactive)	-0.0605 (inactive)	0.711	0.258 (inactive)	-0.0478	0.625	0.693	-0.111	0.486	-0.184	-0.493	-0.288 (inactive)	0.312	0.838	0.448	0.582	0.508	-0.0295
CC(=O)C1=CCC(c2ccccc2)N(S(=O)(=O)c2ccc(C)cc2)C1 (stereo not given)	1.53	-1.31 (inactive)	0.888 (inactive)	4.92 (inactive)	2.6	-1.03 (inactive)	-0.0118	0.229	0.821	-0.039	1.4	0.196	0.469	0.0149 (inactive)	0.586	0.258	0.255	1.01	0.0538	1.12
C=CC[C@@]1(C(=O)NCC(O)CO)N=C(c2ccc(OCCCO)cc2)O[C@@H]1c1ccccc1N=[N+]=[N-] (stereo not given in full)	1.18	-0.711 (inactive)	-1.89 (inactive)	0.068 (inactive)	3.79	1.01 (inactive)	0.208	0.84	1.04	0.0376	0.663	0.854	1.12	-1.25 (inactive)	0.618	-0.669	-0.656	0.326	-0.612	1.02
CCN(CC)c1ccc(N2CC=CC34O[C@@H]5/C=C\CCCOC(=O)C5[C@H]3C(=O)N(C(CO)C(C)C)[C@@H]4C2=O)cc1 (stereo not given in full)	0.0395	0.803 (inactive)	-0.193 (inactive)	-0.0204 (inactive)	2.03	-0.309 (inactive)	-0.168	-0.708	-0.0981	-0.198	1.23	-0.252	-0.0922	0.167 (inactive)	-0.711	-0.748	-1.05	-0.8	-0.681	1.11
COc1ccc(NN2C(C(O)c3ccc(OC)c(OCc4ccccc4)c3)C=CC3C(=O)N(C4CCCCC4)C(=O)C32)cc1 (stereo not given)	1.3	-0.352 (inactive)	0.225 (inactive)	-0.724 (inactive)	3.24	0.644 (inactive)	0.0225	0.181	1.05	-0.0688	0.897	0.686	0.627	-0.306 (inactive)	0.622	0.995	0.216	1	-0.228	1.13
CC(C)OC(=O)CC(=O)CC(O)c1ccc(C#N)cc1 (stereo not given)	0.269	-2.05 (inactive)	0.331 (inactive)	-0.602 (inactive)	1.85	0.0935 (inactive)	0.403	-0.263	0.14	0.0541	-0.165	0.715	1.23	-1.74 (inactive)	0.169	0.148	-0.361	0.078	-0.997	0.891
C[N+](C)(C)CCCCCCNC(=O)[C@H]1C[C@H]2C(=O)N3CCC[C@H]3C(=O)N2[C@H]1c1ccc(O)cc1	1.54	-0.842 (inactive)	-0.153 (inactive)	-0.185 (inactive)	2.96	0.89 (inactive)	0.0087	0.785	0.6	-0.36	1.07	-0.258	-0.201	-0.677 (inactive)	0.205	0.196	-0.278	0.196	0.744	1.03
COCCCNC(=O)[C@@]1(CCC(=O)OC(C)(C)C)N=C(c2ccc(OCCCO)cc2)O[C@H]1c1ccccc1CN=[N+]=[N-]	1.26	-0.187 (inactive)	-0.738 (inactive)	-0.363 (inactive)	3.74	0.316 (inactive)	0.194	0.624	1.06	0.305	1.62	0.965	1.08	-0.228 (inactive)	1.56	1.13	0.123	0.932	0.119	0.471
